The target in assay [1] is Transcription factor E2F1 (Homo sapiens) (UniProt Q01094). The experiment in a line: ATG_E2F_CIS: Attagene CIS-FACTORIAL HepG2 Assay for human E2F Transcription Factor 1 (AID 2282935). The note with it: HepG2 Attagene cis-reporter, E2F reporter RNA transcripts; actives raise or lower the signal. The method, boiled down: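 Cis-element reporter mRNA induction in transiently transfected HepG2, 24 h exposure. Activity fitted in both directions relative to DMSO negative control.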

The nature of assay [2]: ATG_E_Box_CIS: Attagene CIS-FACTORIAL HepG2 Assay for human Enhancer Box (E-box) (AID 2282936). The note with it: HepG2 E-box cis-reporter transcription, actives raise or lower the signal. The method, boiled down: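 Cells: HepG2 (human liver), transient MRTU transfection. Exposure 24 h. RNA → oligo(dT) RT → PCR → 6-FAM label → HpaI → CE. Activity fitted both directions relative to DMSO.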

Assay [3] is described as follows: ATG_M_61_CIS: Attagene CIS-FACTORIAL HepG2 Assay for M61 Transcription Factor (Internal Marker) (AID 2282937). As to conditions: HepG2 Attagene CIS-FACTORIAL M61 internal marker reporter; actives raise or lower the signal. The method, boiled down:
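This endpoint serves as an internal background control within a multiplexed HepG2 cis-reporter panel. Cells are exposed for 24 h; reporter mRNA is amplified, fluorescently labelled and sized by capillary electrophoresis, with DMSO as negative control.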

Assay [4] in a line: ATG_EGR_CIS: Attagene CIS-FACTORIAL HepG2 Assay for human Early Growth Response 1 (EGR1) (AID 2282938). As to conditions: HepG2 Attagene CIS-FACTORIAL EGR reporter mRNA; actives raise or lower the signal. Put shortly: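 HepG2, transient MRTU transfection (cis promoters), 24 h compound. RNA → RT (oligo-dT) → PCR → 6-FAM labelling → HpaI cut → CE fluorescence. Bidirectional fit, DMSO baseline.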

A short description of assay [5]: ATG_M_19_CIS: Attagene CIS-FACTORIAL HepG2 Assay for M19 Transcription Factor (Internal Marker) (AID 2282939). As to conditions: HepG2 Attagene CIS-FACTORIAL M19 internal marker reporter; actives raise or lower the signal. The method, boiled down: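 HepG2, MRTU transient transfection, 24 h dosing. Total RNA → RT-PCR → 6-FAM primer extension → HpaI digest → CE fluorescence. Bidirectional curve fit, DMSO negative control.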

Assay [6] in a line: ATG_ERE_CIS: Attagene CIS-FACTORIAL HepG2 Assay for Estrogen Response Element (ERE) (AID 2282940). The note with it: HepG2 ERE cis-reporter, Attagene RNA transcript; actives raise or lower the signal. Put shortly:
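After a 24 h chemical treatment, RNA from reporter-transfected HepG2 cells is reverse-transcribed, PCR-amplified and fluorescently labelled. Fragments separated by capillary electrophoresis give reporter signal; DMSO serves as negative control.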

The nature of assay [7]: ATG_Ets_CIS: Attagene CIS-FACTORIAL HepG2 Assay for human Erythroblast Transformation Specific (ETS) (AID 2282941). The note with it: HepG2 ETS cis-reporter transcription, actives raise or lower the signal. The method, boiled down:
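After transient cis-reporter transfection, HepG2 cells receive test chemical for 24 h. Reporter mRNA levels, measured by RT-PCR and capillary electrophoresis fluorescence, are analysed bidirectionally relative to the DMSO baseline.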

Assay [8] deals with Hepatocyte nuclear factor 3-beta (Homo sapiens) (UniProt Q9Y261). Kind of assay: ATG_FoxA2_CIS: Attagene CIS-FACTORIAL HepG2 Assay for human Forkhead box A2 (FOXA2) (AID 2282942). As to conditions: HepG2 cis-reporter transcription factor activity, 24 h; actives raise or lower the signal. The method, boiled down: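 Cells: HepG2, transient multiplex reporter transfection. Exposure 24 h. Detection: reporter-specific RT-PCR, fluorescent labelling, restriction digest, capillary electrophoresis. Analysis: bidirectional curve fit, DMSO as negative control.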

A short description of assay [9]: ATG_FoxO_CIS: Attagene CIS-FACTORIAL HepG2 Assay for human Forkhead box O (FoxO) (AID 2282943). The note with it: HepG2 Attagene cis-reporter, FoxO element, mRNA; actives raise or lower the signal. The method, boiled down: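 HepG2, transient MRTU transfection (cis element, endogenous TFs). Dose 24 h. TriZol RNA → oligo(dT) RT → PCR → 6-FAM primer extension → HpaI cut → CE. Gain/loss vs DMSO.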

A short description of assay [10]: ATG_GATA_CIS: Attagene CIS-FACTORIAL HepG2 Assay for human GATA Binding Protein (AID 2282944). As to conditions: HepG2 GATA cis-element reporter, Attagene multiplex mRNA; actives raise or lower the signal. Put shortly: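 Cells: HepG2, transiently transfected with cis-regulated reporter transcription units. Exposure: 24 h. Detection: RT-PCR plus capillary electrophoresis of FAM-labeled fragments. Analysis: bidirectional, DMSO as baseline.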

This is an account of results in PubChem BioAssay (EPA / NIEHS).

Molecules are shown by their SMILES. Activity calls are given as the source filed them. Rule for the calls: active = hit-call score of the fitted dose curve at least 0.9, where 1 is the maximum; inactive = score below 0.9.

Hepatocyte nuclear factor 3-beta (Homo sapiens), sequence (Q9Y261 whole entry, looked up): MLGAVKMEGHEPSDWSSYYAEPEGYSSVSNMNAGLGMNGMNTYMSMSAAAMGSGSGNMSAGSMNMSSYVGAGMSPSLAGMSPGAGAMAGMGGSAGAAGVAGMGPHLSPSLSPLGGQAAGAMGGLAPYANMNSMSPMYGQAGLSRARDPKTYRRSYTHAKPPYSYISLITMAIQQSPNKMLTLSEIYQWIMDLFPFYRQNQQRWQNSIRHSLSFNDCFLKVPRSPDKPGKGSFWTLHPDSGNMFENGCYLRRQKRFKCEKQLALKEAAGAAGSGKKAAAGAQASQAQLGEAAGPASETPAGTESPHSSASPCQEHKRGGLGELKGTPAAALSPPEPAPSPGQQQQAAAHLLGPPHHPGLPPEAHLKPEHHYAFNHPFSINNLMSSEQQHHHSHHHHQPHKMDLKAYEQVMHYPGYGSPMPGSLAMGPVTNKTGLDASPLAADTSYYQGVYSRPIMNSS
Transcription factor E2F1 (Homo sapiens), sequence (Q01094 whole entry, looked up): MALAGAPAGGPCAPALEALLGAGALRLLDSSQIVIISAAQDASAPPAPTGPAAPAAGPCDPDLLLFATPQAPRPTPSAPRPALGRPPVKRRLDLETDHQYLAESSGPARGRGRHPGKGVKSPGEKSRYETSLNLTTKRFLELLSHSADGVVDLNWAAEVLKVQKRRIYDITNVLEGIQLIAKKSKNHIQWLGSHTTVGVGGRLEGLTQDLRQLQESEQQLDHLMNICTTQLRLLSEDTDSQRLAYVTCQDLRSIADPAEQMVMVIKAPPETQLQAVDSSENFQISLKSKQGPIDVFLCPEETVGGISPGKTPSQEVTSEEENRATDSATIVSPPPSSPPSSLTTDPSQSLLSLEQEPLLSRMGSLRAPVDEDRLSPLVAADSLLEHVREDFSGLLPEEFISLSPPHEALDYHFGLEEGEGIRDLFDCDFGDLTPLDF

What is called AC50 is the concentration at which the activity in the assay is half-maximal. Turning to `c1ccc2c(c1)-c1ccc3ccc4cccc5cc-2c1c3c45`, the compound was classed as inactive in assay [1], in assay [2], in [3], in assay [4], in [5] and in assay [7]. In addition, the call in [9] and in assay [10] was inactive. The results for the AC50 in assay [6] and in assay [8] were 0.374 µM (active) and 0.381 µM (active), respectively.

Turning to `CCCCCCOc1ccc(O)cc1`, the compound was classed as inactive in [1], in [2], in [3], in [4], in [5] and in [7]. In addition, the compound was classed as inactive in assay [8], in assay [9] and in [10]. Further, the AC50 in assay [6] is 2.79 µM (active).

`OCCCO`: the compound was called inactive in assay [1], in assay [2], in assay [3], in assay [4], in assay [5] and in [6]. Also, the call in [7], in assay [8], in assay [9] and in [10] was inactive.

Turning to `CCCCCCCOC(C)=O`, the compound was called inactive in assay [1], in [2], in [3], in assay [4], in assay [5] and in [7]. In addition, the compound was called inactive in assay [9]. For the same compound, in assay [6], the half-maximal activity concentration (AC50) was 3.71 µM (active).

`CC(=O)Nc1cc(S(=O)(=O)O)cc2cc(S(=O)(=O)O)c(N=Nc3ccccc3)c(O)c12`: the compound was called inactive in [1], in [2], in assay [3], in assay [4], in assay [5] and in assay [6]. For the same compound, the compound was classed as inactive in assay [7], in [9] and in [10].

Turning to `CCCCOCCOC(=O)c1ccccc1C(=O)OCCOCCCC`, the call in assay [1], in [2], in [3], in [4], in [5] and in assay [6] was inactive. Moreover, the result in [7], in assay [8], in assay [9] and in [10] was inactive.

Consider `CC(=O)OC/C=C(C)/C=C/C=C(C)/C=C/C1=C(C)CCCC1(C)C`, for which the outcome in assay [1], in assay [2], in assay [3], in assay [5], in assay [6] and in assay [7] was inactive. For the same compound, the call in assay [9] and in assay [10] was inactive. In addition, the AC50 in assay [4] was 122 µM (active).

On to `CCCCC(CC)COCCO` (centres undefined), for which the outcome in [1], in assay [2], in assay [3], in assay [4], in assay [5] and in assay [6] was inactive. The compound was called inactive in assay [7], in assay [9] and in [10].

On to `CC(C)COC(=O)c1ccccc1O`, for which the outcome in assay [1], in [2], in assay [3], in [4], in assay [5] and in [6] was inactive. Also, the result in assay [7], in assay [8], in assay [9] and in [10] was inactive.

For `NS(=O)(=O)c1cc(C(=O)O)c(NCc2ccco2)cc1Cl`, the result in assay [1], in assay [2], in assay [3], in [4], in assay [5] and in assay [6] was inactive. In addition, the call in [7], in [9] and in [10] was inactive.

Take `CC(CO)c1ccccc1` (centres undefined): the call in [1], in [2], in [3], in assay [4], in assay [5] and in assay [6] was inactive. The result in assay [7], in [8], in assay [9] and in assay [10] was inactive.

Take `CC(C)(C)c1cccc(O)c1`: the result in [1], in [2], in assay [3], in [4], in assay [5] and in assay [6] was inactive. The compound was classed as inactive in assay [7], in assay [8], in assay [9] and in assay [10].

For `CC(=O)c1cccnc1`, the compound was classed as inactive in assay [1], in assay [2], in assay [3], in [4], in assay [5] and in [6]. Besides, the call in assay [7] and in assay [9] was inactive.

As for `O=C1OC2(c3ccc(O)cc3Oc3cc(O)ccc32)c2ccccc21`, the result in [1], in assay [2], in assay [3], in assay [4], in assay [5] and in assay [6] was inactive. In addition, the outcome in [7], in assay [9] and in assay [10] was inactive.

On to `CCC(C)COC(=O)CC(C)C` (centres undefined), for which the compound was called inactive in assay [1], in assay [2], in [3], in assay [4], in [5] and in [6]. Besides, the outcome in assay [7], in assay [8], in assay [9] and in assay [10] was inactive.

Turning to `CC/C=C\CCCCO`, the compound was classed as inactive in assay [1], in assay [2], in assay [3], in assay [4], in [5] and in [6]. In addition, the compound was called inactive in assay [7] and in assay [9].

Regarding `CC(C)CCOC(=O)CC(C)C`, the compound was classed as inactive in [1], in [2], in [3], in assay [4], in [5] and in [6]. The compound was classed as inactive in [7], in assay [8], in assay [9] and in assay [10].

Consider `NC(=O)c1c(Cl)cccc1Cl`, for which the result in [1], in [2], in assay [3], in assay [4], in assay [5] and in assay [6] was inactive. Moreover, the call in assay [7] and in assay [9] was inactive.

Consider `OCCN1CCOCC1`, for which the result in assay [1], in assay [2], in [3], in assay [4], in [5] and in assay [7] was inactive. Moreover, the compound was called inactive in [9] and in assay [10]. In [6], the AC50 was 21.4 µM (active).

Regarding `O=C(O)c1ccco1`, the call in [1], in [2], in assay [3], in assay [4], in assay [5] and in assay [6] was inactive. The result in assay [7] and in assay [9] was inactive.
